Only some compounds are listed: those with a hit (about 2.3% of all), similar ones and a draw of the others.
CHRM1 agonist = agonists of human M1 muscarinic receptor. 360,000 tested, 0.33% active. P11229. activation, % at 3 µM. CHO-K1 hM1, Fluo-8 calcium fluorescence, agonist mode; 0% DMSO, 100% acetylcholine EC100;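 active = activation above the run's mean compound activation plus 3 SD, cut at about 16% in these data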;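 note: peak over basal fluorescence ratio within a 140 s kinetic read after compound addition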
Target sequence (P11229 whole entry, looked up): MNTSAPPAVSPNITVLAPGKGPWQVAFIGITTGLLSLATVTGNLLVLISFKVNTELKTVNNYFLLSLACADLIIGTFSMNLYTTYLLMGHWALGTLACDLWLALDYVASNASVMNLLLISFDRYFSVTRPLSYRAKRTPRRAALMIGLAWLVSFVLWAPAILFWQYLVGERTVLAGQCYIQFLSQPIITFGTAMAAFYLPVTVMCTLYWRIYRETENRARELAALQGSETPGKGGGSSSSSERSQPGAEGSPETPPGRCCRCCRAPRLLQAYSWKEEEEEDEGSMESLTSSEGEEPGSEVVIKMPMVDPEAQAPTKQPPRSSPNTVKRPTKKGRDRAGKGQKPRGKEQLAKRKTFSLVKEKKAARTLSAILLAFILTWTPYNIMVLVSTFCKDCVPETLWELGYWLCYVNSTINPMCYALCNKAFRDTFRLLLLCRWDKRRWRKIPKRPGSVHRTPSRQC
M1 PAM = positive allosteric modulators of human M1 muscarinic receptor. P11229. CHO-K1 hM1, Fluo-8 calcium fluorescence, ACh EC20; 0% = ACh EC20, 100% = maximal ACh. activation, % at 3 µM. 360,000 tested, 0.088% active; in the data active = activation above about 19%, passing the limit was not always enough
CHO-K1 Ca antag = counter-screen for M1 antagonists: effect in parental CHO-K1 cells. ATP-induced calcium, Fluo-8 fluorescence. inhibition, % at 3 µM. 360,000 tested, 0.6% active. AID 602250;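 active = inhibition above a per-plate cutoff, the plate's mean sample inhibition plus 3 SD, cut at about 24% in these data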
CHRM1 antagonist = human CHRM1 antagonism. P11229. CHO-K1 hM1, Fluo-8 calcium fluorescence, ACh EC80 antagonist. 360,000 tested, 1.3% active. inhibition, % at 3 µM;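 active = percent inhibition above its own plate's cutoff, namely the mean of that plate's compound wells plus 3 SD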;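 note: peak over basal fluorescence ratio during 140 s after agonist addition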
M1 ag parental = nonselective activator or artifact in parental CHO-K1 cells | Fluo-8 calcium fluorescence; scaled to maximal ATP response, vehicle zero | activation, % at 3 µM | 360,000 tested, 0.48% active | AID 602248; in the data active = activation above about 15%;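 note: untransfected CHO-K1 host cells lacking M1 receptor as counterscreen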
CHO-K1 Ca PAM = M1 PAM counterscreen hit in parental CHO-K1 cells; ATP EC20, Fluo-8 calcium fluorescence; 0% at ATP EC20, 100% at ATP max; activation, % at 3 µM; 360,000 tested, 0.02% active; AID 602247;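 active = activation above the run cutoff, the mean activation of all test compounds plus 3 SD, cut at about 40% in these data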;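 note: peak over basal fluorescence ratio in a 140 s read after ATP addition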
Numbers stand for hits; - = inactive; . = not tested or not shown.

SMILES | CHRM1 agonist | M1 PAM | CHO-K1 Ca antag | CHRM1 antagonist | M1 ag parental | CHO-K1 Ca PAM
O=S(=O)(Nc1cccc(-c2nnco2)c1)c1ccc(F)cc1F | - | - | - | - | - | -
COc1ccc(Cl)cc1NC(=O)NCC1CCN(Cc2cc(C)ccc2C)CC1 | - | - | - | - | 16 | -
O=C(/C=C/[C@H]1O[C@@H](n2ccc(=O)[nH]c2=O)[C@H](O)[C@@H]1O)NCCCc1ccccc1 | - | - | - | - | - | -
O=S(=O)(NN1CCOCC1)c1cc(Cl)cc(Cl)c1O | - | - | - | - | - | -
O=C(NC(c1cccnc1)C(F)(F)F)c1cc(COc2ccc3c(c2)CCCC3)on1 (stereo not given) | - | - | 27 | 42 | - | -
CCN=C1SC(CC(=O)Nc2ccc(N3CCOCC3)cc2)C(=O)N1CC (stereo not given) | - | - | - | - | - | -
O=C(c1ccccc1)c1nn(-c2ccc(Cl)cc2)c(=O)cc1C(F)(F)F | - | - | - | - | 19 | -
Cc1c(-n2cc(C(=O)c3cc(F)ccc3O)cc(C#N)c2=O)c(=O)n(-c2ccccc2)n1C | - | - | - | - | - | -
CCN1CCN(c2ccc(NC(=O)CCc3c(C)nc4c(-c5ccccc5)c(C)nn4c3C)cc2)CC1 | - | - | - | 37 | - | -
Cc1ccc([N+](=O)[O-])c(OCCCN2CCC(Cc3ccccc3)CC2)c1 | - | - | - | 75.8 | - | -
COc1ccccc1-c1noc2c1C(=O)N(Cc1cn(-c3ccccc3OC)nn1)CC2 | . | . | - | . | - | -
CCCCNC(=O)N(O)C1N(CCCC)C(=O)N(CC(=O)OC)C1(C)C (stereo not given) | - | - | - | - | - | -
O=C(O)c1ccc(N(c2ccccc2)c2ccccc2)cc1 | - | - | - | - | - | -
C/C(=N\NC(=O)c1nn(C)c(C)c1Br)c1ccc(NC(=O)c2ccccc2F)cc1 | - | - | - | - | - | -
O=C(NCc1ccco1)c1ccccc1NS(=O)(=O)c1cccs1 | - | - | - | - | 19 | -
O=C(NCC1CCN(Cc2ccc(Cl)cc2)CC1)C1CCCN(c2ncnc3c2nc2n3CCCCC2)C1 (stereo not given) | - | - | - | 102.8 | - | -
Cc1cccc2cc3c(N)c(C(=O)N4CCc5ccccc54)sc3nc12 | - | - | 44.5 | 29.6 | 32.9 | -
Cc1cc(O)cc(=O)n1Cc1ccccc1 | - | - | - | - | - | -
CN1CCN(C(=O)/C(=C\c2ccccc2)c2ccccc2)CC1 | - | - | - | 99 | - | -
CSc1ccccc1C(=O)N1CCN(S(=O)(=O)c2sc(C(=O)O)c(C)c2C(=O)O)CC1 | - | - | - | - | - | -
COC(=O)c1ccc(CSc2nc3ccccc3c(=O)n2CC(C)C)o1 | - | - | - | - | - | -
CN1CCN(CCC(=O)N2c3ccccc3Sc3ccc(Cl)cc32)CC1 | - | - | - | 57 | - | -
COC(=O)CCC(=O)N1CCOCCOCCN(C(=O)CCC(=O)OC)CCOCCOCC1 | - | - | - | - | - | -
CC(C)N1CCCC(C)(C(=O)Nc2cccc(Oc3ccccc3)c2)C1 (stereo not given) | - | - | - | 35.9 | - | -
COc1ccc(CN2CCC(Oc3ccc(C(=O)N4CCCC4)cc3)CC2)c(F)c1 | - | - | - | 61 | - | -
C[C@@H]1CN([C@H](C)CO)C(=O)CCCn2cc(nn2)CO[C@H]1CN(C)C(=O)Nc1ccc(F)cc1 | - | - | - | - | - | -
COc1ccc(Cc2nnc(SCC(=O)Nc3cc(Cl)ccc3C)[nH]c2=O)cc1 | - | - | - | - | - | -
CCCC(=O)NC(=S)Nc1ccc(S(=O)(=O)Nc2ccc(OCC)cc2)cc1 | 28 | - | - | - | 27 | -
CN(C)c1ccc(/C=C/c2ccc3c4ccccc4ccc3[n+]2-c2ccccc2)cc1 | - | - | 41 | 64 | 16 | -
CCn1c(C)c(C(C)=O)c(N2CCCCC2)nc1=S | - | - | - | - | - | -

High-throughput results deposited in PubChem BioAssay by The Scripps Research Institute Molecular Screening Center.
